# Experimental data: the supplement of paper PMC4466140
# Molecular target: AgAbp1
# Experiment: SPOT peptide array binding signal intensity (averaged, normalized) (arbitrary units (background-subtracted, floor 0; scale differs between SH3 domains)); higher = stronger binding of the SH3 domain to the peptide
# In short: (§1)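 The binding signal is the normalized, background-subtracted spot intensity averaged over replicates; its arbitrary units differ between domains. It was obtained by incubating 10 μg/ml GST-fused SH3 domains from four yeast species overnight at 4°C in TBS-based blocking buffer on cellulose membranes with synthetic 15-mer peptides, cysteines replaced by serines, then detecting with anti-GST antibody, HRP anti-mouse secondary and luminol.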
row,Binder,SPOT peptide array binding signal intensity
1,VDFTLPPPPPPPGLD,4

# Molecular target: AgBbc1
# Experiment: as above
# In short: as §1
row,Binder,SPOT peptide array binding signal intensity
1,VDFTLPPPPPPPGLD,≤ 0

# Molecular target: AgBem1-D1
# Experiment: as above
# In short: as §1
row,Binder,SPOT peptide array binding signal intensity
1,VDFTLPPPPPPPGLD,≤ 0

# Molecular target: AgBzz1-D1
# Experiment: as above
# In short: as §1
row,Binder,SPOT peptide array binding signal intensity
1,VDFTLPPPPPPPGLD,≤ 0

# Molecular target: AgBzz1-D2
# Experiment: as above
# In short: as §1
row,Binder,SPOT peptide array binding signal intensity
1,VDFTLPPPPPPPGLD,≤ 0

# Molecular target: AgCyk3
# Experiment: as above
# In short: as §1
row,Binder,SPOT peptide array binding signal intensity
1,VDFTLPPPPPPPGLD,≤ 0

# Molecular target: AgFus1
# Experiment: as above
# In short: as §1
row,Binder,SPOT peptide array binding signal intensity
1,VDFTLPPPPPPPGLD,≤ 0

# Molecular target: AgHof1
# Experiment: as above
# In short: as §1
row,Binder,SPOT peptide array binding signal intensity
1,VDFTLPPPPPPPGLD,27.8

# Molecular target: AgHse1
# Experiment: as above
# In short: as §1
row,Binder,SPOT peptide array binding signal intensity
1,VDFTLPPPPPPPGLD,32

# Molecular target: AgLsb1
# Experiment: as above
# In short: as §1
row,Binder,SPOT peptide array binding signal intensity
1,VDFTLPPPPPPPGLD,1.5

# Molecular target: AgLsb4
# Experiment: as above
# In short: as §1
row,Binder,SPOT peptide array binding signal intensity
1,VDFTLPPPPPPPGLD,≤ 0

# Molecular target: AgMyo5
# Experiment: as above
# In short: as §1
row,Binder,SPOT peptide array binding signal intensity
1,VDFTLPPPPPPPGLD,1660

# Molecular target: AgNbp2
# Experiment: as above
# In short: as §1
row,Binder,SPOT peptide array binding signal intensity
1,VDFTLPPPPPPPGLD,≤ 0

# Molecular target: AgRvs167
# Experiment: as above
# In short: as §1
row,Binder,SPOT peptide array binding signal intensity
1,VDFTLPPPPPPPGLD,1.67

# Molecular target: AgSho1
# Experiment: as above
# In short: as §1
row,Binder,SPOT peptide array binding signal intensity
1,VDFTLPPPPPPPGLD,≤ 0

# Molecular target: AgSla1-D1-D2
# Experiment: as above
# In short: as §1
row,Binder,SPOT peptide array binding signal intensity
1,VDFTLPPPPPPPGLD,2

# Molecular target: AgSla1-D3
# Experiment: as above
# In short: as §1
row,Binder,SPOT peptide array binding signal intensity
1,VDFTLPPPPPPPGLD,0.5

# Molecular target: CaAbp1-D1
# Experiment: as above
# In short: as §1
row,Binder,SPOT peptide array binding signal intensity
1,VDFTLPPPPPPPGLD,≤ 0

# Molecular target: CaAbp1-D2
# Experiment: as above
# In short: as §1
row,Binder,SPOT peptide array binding signal intensity
1,VDFTLPPPPPPPGLD,9

# Molecular target: CaBbc1
# Experiment: as above
# In short: as §1
row,Binder,SPOT peptide array binding signal intensity
1,VDFTLPPPPPPPGLD,≤ 0

# Molecular target: CaBem1-D1
# Experiment: as above
# In short: as §1
row,Binder,SPOT peptide array binding signal intensity
1,VDFTLPPPPPPPGLD,≤ 0

# Molecular target: CaBzz1-D1
# Experiment: as above
# In short: as §1
row,Binder,SPOT peptide array binding signal intensity
1,VDFTLPPPPPPPGLD,230

# Molecular target: CaBzz1-D2
# Experiment: as above
# In short: as §1
row,Binder,SPOT peptide array binding signal intensity
1,VDFTLPPPPPPPGLD,≤ 0

# Molecular target: CaCyk3
# Experiment: as above
# In short: as §1
row,Binder,SPOT peptide array binding signal intensity
1,VDFTLPPPPPPPGLD,≤ 0

# Molecular target: CaFus1
# Experiment: as above
# In short: as §1
row,Binder,SPOT peptide array binding signal intensity
1,VDFTLPPPPPPPGLD,≤ 0

# Molecular target: CaHof1
# Experiment: as above
# In short: as §1
row,Binder,SPOT peptide array binding signal intensity
1,VDFTLPPPPPPPGLD,0.5

# Molecular target: CaHse1
# Experiment: as above
# In short: as §1
row,Binder,SPOT peptide array binding signal intensity
1,VDFTLPPPPPPPGLD,≤ 0

# Molecular target: CaLsb1
# Experiment: as above
# In short: as §1
row,Binder,SPOT peptide array binding signal intensity
1,VDFTLPPPPPPPGLD,≤ 0

# Molecular target: CaLsb4
# Experiment: as above
# In short: as §1
row,Binder,SPOT peptide array binding signal intensity
1,VDFTLPPPPPPPGLD,≤ 0

# Molecular target: CaMyo5
# Experiment: as above
# In short: as §1
row,Binder,SPOT peptide array binding signal intensity
1,VDFTLPPPPPPPGLD,29

# Molecular target: CaNbp2
# Experiment: as above
# In short: as §1
row,Binder,SPOT peptide array binding signal intensity
1,VDFTLPPPPPPPGLD,≤ 0

# Molecular target: CaRvs167
# Experiment: as above
# In short: as §1
row,Binder,SPOT peptide array binding signal intensity
1,VDFTLPPPPPPPGLD,1

# Molecular target: CaRvs167-3
# Experiment: as above
# In short: as §1
row,Binder,SPOT peptide array binding signal intensity
1,VDFTLPPPPPPPGLD,0.25

# Molecular target: CaSho1
# Experiment: as above
# In short: as §1
row,Binder,SPOT peptide array binding signal intensity
1,VDFTLPPPPPPPGLD,≤ 0

# Molecular target: CaSla1-D1-D2
# Experiment: as above
# In short: as §1
row,Binder,SPOT peptide array binding signal intensity
1,VDFTLPPPPPPPGLD,≤ 0

# Molecular target: CaSla1-D3
# Experiment: as above
# In short: as §1
row,Binder,SPOT peptide array binding signal intensity
1,VDFTLPPPPPPPGLD,≤ 0

# Molecular target: ScAbp1
# Experiment: as above
# In short: as §1
row,Binder,SPOT peptide array binding signal intensity
1,VDFTLPPPPPPPGLD,≤ 0

# Molecular target: ScBbc1
# Experiment: as above
# In short: as §1
row,Binder,SPOT peptide array binding signal intensity
1,VDFTLPPPPPPPGLD,≤ 0

# Molecular target: ScBem1-D1
# Experiment: as above
# In short: as §1
row,Binder,SPOT peptide array binding signal intensity
1,VDFTLPPPPPPPGLD,≤ 0

# Molecular target: ScBzz1-D1
# Experiment: as above
# In short: as §1
row,Binder,SPOT peptide array binding signal intensity
1,VDFTLPPPPPPPGLD,6

# Molecular target: ScBzz1-D2
# Experiment: as above
# In short: as §1
row,Binder,SPOT peptide array binding signal intensity
1,VDFTLPPPPPPPGLD,≤ 0

# Molecular target: ScCyk3
# Experiment: as above
# In short: as §1
row,Binder,SPOT peptide array binding signal intensity
1,VDFTLPPPPPPPGLD,1

# Molecular target: ScFus1
# Experiment: as above
# In short: as §1
row,Binder,SPOT peptide array binding signal intensity
1,VDFTLPPPPPPPGLD,≤ 0

# Molecular target: ScHof1
# Experiment: as above
# In short: as §1
row,Binder,SPOT peptide array binding signal intensity
1,VDFTLPPPPPPPGLD,17.8

# Molecular target: ScHse1
# Experiment: as above
# In short: as §1
row,Binder,SPOT peptide array binding signal intensity
1,VDFTLPPPPPPPGLD,≤ 0

# Molecular target: ScLsb1
# Experiment: as above
# In short: as §1
row,Binder,SPOT peptide array binding signal intensity
1,VDFTLPPPPPPPGLD,≤ 0

# Molecular target: ScLsb2
# Experiment: as above
# In short: as §1
row,Binder,SPOT peptide array binding signal intensity
1,VDFTLPPPPPPPGLD,1.5

# Molecular target: ScLsb3
# Experiment: as above
# In short: as §1
row,Binder,SPOT peptide array binding signal intensity
1,VDFTLPPPPPPPGLD,≤ 0

# Molecular target: ScLsb4
# Experiment: as above
# In short: as §1
row,Binder,SPOT peptide array binding signal intensity
1,VDFTLPPPPPPPGLD,≤ 0

# Molecular target: ScMyo3
# Experiment: as above
# In short: as §1
row,Binder,SPOT peptide array binding signal intensity
1,VDFTLPPPPPPPGLD,1810

# Molecular target: ScMyo5
# Experiment: as above
# In short: as §1
row,Binder,SPOT peptide array binding signal intensity
1,VDFTLPPPPPPPGLD,1800

# Molecular target: ScNbp2
# Experiment: as above
# In short: as §1
row,Binder,SPOT peptide array binding signal intensity
1,VDFTLPPPPPPPGLD,≤ 0

# Molecular target: ScPex13
# Experiment: as above
# In short: as §1
row,Binder,SPOT peptide array binding signal intensity
1,VDFTLPPPPPPPGLD,4.75

# Molecular target: ScRvs167
# Experiment: as above
# In short: as §1
row,Binder,SPOT peptide array binding signal intensity
1,VDFTLPPPPPPPGLD,2.33

# Molecular target: ScSho1
# Experiment: as above
# In short: as §1
row,Binder,SPOT peptide array binding signal intensity
1,VDFTLPPPPPPPGLD,≤ 0

# Molecular target: ScSla1-D1-D2
# Experiment: as above
# In short: as §1
row,Binder,SPOT peptide array binding signal intensity
1,VDFTLPPPPPPPGLD,≤ 0

# Molecular target: ScSla1-D3
# Experiment: as above
# In short: as §1
row,Binder,SPOT peptide array binding signal intensity
1,VDFTLPPPPPPPGLD,≤ 0

# Molecular target: SpAbp1-D1
# Experiment: as above
# In short: as §1
row,Binder,SPOT peptide array binding signal intensity
1,VDFTLPPPPPPPGLD,≤ 0

# Molecular target: SpBbc1
# Experiment: as above
# In short: as §1
row,Binder,SPOT peptide array binding signal intensity
1,VDFTLPPPPPPPGLD,0.5

# Molecular target: SpBzz1-D1
# Experiment: as above
# In short: as §1
row,Binder,SPOT peptide array binding signal intensity
1,VDFTLPPPPPPPGLD,1630

# Molecular target: SpBzz1-D2
# Experiment: as above
# In short: as §1
row,Binder,SPOT peptide array binding signal intensity
1,VDFTLPPPPPPPGLD,7

# Molecular target: SpCyk3
# Experiment: as above
# In short: as §1
row,Binder,SPOT peptide array binding signal intensity
1,VDFTLPPPPPPPGLD,1

# Molecular target: SpHof1
# Experiment: as above
# In short: as §1
row,Binder,SPOT peptide array binding signal intensity
1,VDFTLPPPPPPPGLD,≤ 0

# Molecular target: SpHof1-2
# Experiment: as above
# In short: as §1
row,Binder,SPOT peptide array binding signal intensity
1,VDFTLPPPPPPPGLD,0.75

# Molecular target: SpHof1-3
# Experiment: as above
# In short: as §1
row,Binder,SPOT peptide array binding signal intensity
1,VDFTLPPPPPPPGLD,1.75

# Molecular target: SpHse1
# Experiment: as above
# In short: as §1
row,Binder,SPOT peptide array binding signal intensity
1,VDFTLPPPPPPPGLD,11

# Molecular target: SpLsb1
# Experiment: as above
# In short: as §1
row,Binder,SPOT peptide array binding signal intensity
1,VDFTLPPPPPPPGLD,0.5

# Molecular target: SpLsb4
# Experiment: as above
# In short: as §1
row,Binder,SPOT peptide array binding signal intensity
1,VDFTLPPPPPPPGLD,≤ 0

# Molecular target: SpMyo1
# Experiment: as above
# In short: as §1
row,Binder,SPOT peptide array binding signal intensity
1,VDFTLPPPPPPPGLD,1110

# Molecular target: SpNbp2
# Experiment: as above
# In short: as §1
row,Binder,SPOT peptide array binding signal intensity
1,VDFTLPPPPPPPGLD,≤ 0

# Molecular target: SpPex13
# Experiment: as above
# In short: as §1
row,Binder,SPOT peptide array binding signal intensity
1,VDFTLPPPPPPPGLD,≤ 0

# Molecular target: SpRvs167
# Experiment: as above
# In short: as §1
row,Binder,SPOT peptide array binding signal intensity
1,VDFTLPPPPPPPGLD,1

# Molecular target: SpSla1-D1-D2
# Experiment: as above
# In short: as §1
row,Binder,SPOT peptide array binding signal intensity
1,VDFTLPPPPPPPGLD,≤ 0

# Molecular target: SpSla1-D3
# Experiment: as above
# In short: as §1
row,Binder,SPOT peptide array binding signal intensity
1,VDFTLPPPPPPPGLD,≤ 0
